Source: PubChem BioAssay
Activity calls are given as the source filed them.

test: E. coli growth modulation, two-sided OD650, primary screen, E. coli filamentation project, strain DRC41, 24 h (AID 1093); details: OD650, 24 h, higher = more signal, called active from +8 up or from −8 down;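 further: MC1000 strain lacking acrAB efflux and sulA so SOS filamentation is blocked; test concentration not given here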

z-score, inactive:
COC(=O)C(CC#Cc1ccc2c(c1)[C@]1(C(=O)N2)[C@H](C(=O)N2CCN(c3ncccn3)CC2)[C@H]2C(=O)O[C@H](c3ccccc3)[C@H](c3ccccc3)N2[C@@H]1c1ccc(OCCO)cc1)C(=O)OC 0.54
COCCOC(=O)N1C(=O)[C@@]2(c3cc(C#CC4=CCCCC4)ccc31)[C@H](c1ccccc1OCCO)N1[C@H](c3ccccc3)[C@H](c3ccccc3)OC(=O)[C@H]1[C@@H]2C(=O)N1CCCCCCC1 0.0735
CCOC(=O)C[C@H]1[C@H](OC(=O)c2ccc(C(=O)c3ccccc3)cc2)[C@@H](NC(=O)Cc2ccc(OC)cc2)c2cc(OCCCO)ccc2N1C(=O)c1ccccc1 -0.978
C=CC[C@@]1(C(=O)N2CCOCC2)N=C(c2ccc(OCCCO)cc2)O[C@@H]1c1ccccc1CN=[N+]=[N-] 0.0893
NC(=O)NCC#Cc1ccc2c(c1)[C@]1(C(=O)N2)[C@H](C(=O)NC[C@H](O)c2ccccc2)[C@H]2C(=O)O[C@H](c3ccccc3)[C@H](c3ccccc3)N2[C@@H]1c1ccc(OCCO)cc1 1.63
C=C(COC)/C(=C/C[C@H](OC(=O)c1ccncc1)c1ccccc1OCCO)c1cnc2ccccc2c1 0.395
[N-]=[N+]=Nc1ccccc1C[C@]1(C(N)=O)N=C(c2ccc(OCCCO)cc2)O[C@H]1c1ccccc1N=[N+]=[N-] -0.436
CN1C(=O)C2C=CC(C(O)c3ccccn3)N(N(c3ccccc3)c3ccccc3)C2C1=O (configuration not stated) -0.828
NCCCCCCNC(=O)[C@@H]1C[C@@H]2C(=O)N[C@@H](CCCCN)C(=O)N2[C@@H]1c1cccc(OCCO)c1 0.398
O=C1N(Cc2ccccc2)c2ccccc2[C@@H]2OC(c3ccc(OCCCO)cc3)=N[C@]12Cc1ccccc1 0.8
CCCCCCCCCCC(O)C1C=CC2C(=O)N(C)C(=O)C2N1NC(=O)OC(C)(C)C (configuration not stated) -2.14
OCCCC1=CC(c2ccc(CN3CCCC3)cc2)N(Cc2sc3ccccc3c2Cl)CC1 (configuration not stated) -0.271
[N-]=[N+]=Nc1ccccc1[C@@H]1OC(c2ccc(OCCCO)cc2)=N[C@]1(Cc1ccccc1)C(=O)NCC(O)CO (some centres not stated) 1.05
C=CCC(OC(C)=O)[C@@H]1[C@@H](N(Cc2cc3ccccc3o2)C(=O)c2ccc(-c3ccccc3)cc2)c2cc(OCCCO)ccc2N1C(=O)c1ccc2ccccc2c1 (some centres not stated) -0.704
Cc1cc(C)c(C(O)C2C=CC3C(=O)N(c4ccccc4)C(=O)C3N2Nc2ccc(C(C)C)cc2)c(C)c1 (configuration not stated) -1.87
COc1cc(OC)c(C(O)C2C=CC3C(=O)N(c4ccccc4)C(=O)C3N2Nc2ccccc2)cc1Br (configuration not stated) -0.604
CO[C@H]1O[C@H](CO)[C@@H](OC(=O)Nc2ccccc2-c2ccccc2)[C@H](OC(=O)Nc2ccc3c(c2)OCO3)[C@H]1OC(=O)Nc1ccc2c(c1)OCO2 2
CC1CC/C=C\[C@H]2OC34C=CCN(c5ccc(Cl)cc5)C(=O)[C@H]3N(CCCCCO)C(=O)[C@]4(C)C2C(=O)O1 (some centres not stated) -0.367
CC(C)N1C(=O)c2ccccc2[C@@H](C(=O)NC2CC2)[C@@H]1c1ccc(CO)cc1 0.141
COCCCNC(=O)[C@@]1(Cc2ccccc2CN=[N+]=[N-])N=C(c2ccc(OCCCO)cc2)O[C@H]1c1ccccc1 0.261
COc1ccc([Si](C)(C)[C@@H]2[C@@H](CCO)O[C@]3(C(=O)N(Cc4ccc(N5CCCCC5=O)cc4)c4ccccc43)[C@H]2C)cc1 1.2
C=C(/C(=C/C[C@@H](OC(C)=O)c1cccc(OCCO)c1)c1cc(C(=O)OC)ccc1OC)C(C)C 0.251
C=C(COC)C(=O)CC[C@@H](OC(=O)c1cccnc1)c1ccc(OCCO)cc1 -0.653
CN(C)c1ccc(C(O)C2C=CC3C(=O)N(c4ccccc4)C(=O)C3N2Nc2ccc([N+](=O)[O-])cc2)cc1 (configuration not stated) -0.564
C=C[C@@H](COC(C)=O)N(C(=O)OC(C)(C)C)S(=O)(=O)c1ccc(Br)cc1 0.411
CCCC[C@@H](O)C1=C(COc2ccccc2)C[C@H]2C(=O)N(C)C(=O)[C@H]2[C@H]1CO 1.31
COC(=O)c1ccc([C@H](NC(=O)c2ccco2)[C@]2(C)C[C@H]2C2CCCCC2)cc1 -1.49
